From the OligoGym collection

target: GPR64; experiment: pooled miR-30 sensor sort-seq; sequence = guide strand; conditions: shRNA
Also: reference of the scale not given here.

| Sequence | sensor-assay potency score (higher = more potent) |
| --- | --- |
| TTGGTTTACAGTCTGCTTCTTT | 0.449 |
| TACATGTAGCAACAATAGCAGT | -1.27 |
| TAGTGTATTGTTTAAAACCAAC | -1.45 |
| ATTATCAGTATCTTCTTCCAGG | -0.212 |
| TAAGCTTAAAGTAACATCTGGA | 0.962 |
| TAAAGTAACATCATTGAGGCTT | 0.0974 |
| TAACAATCAACAATGTACCATG | -0.826 |
| TTGAAGAGCTGGACACTCCTTG | 0.677 |
| TAGTCTACTCTCCTGTTCCTAA | -0.669 |
| TTCTATAATCTGACTACTGGGG | -0.476 |
| TAGTGTTGACATTCGCAGGGGC | 0.711 |
| TTGAATACTGGTTTTTCGCTGG | 0.838 |

target: GPRC5B; experiment: as above; conditions: shRNA

| Sequence | sensor-assay potency score (higher = more potent) |
| --- | --- |
| TACCATGTCGTAGATGAGGGCC | -0.116 |
| TTGTTCTCCATATAGGCCCGCG | -1.02 |
| TTGGGAAATCCTGCTGTTCGGA | -0.702 |
| TACACGTTGCTTCTAAACGGAG | -1.35 |
| TGCTGCAGCTTGACATTGCCGA | -0.579 |
| TTGAGCACGACGGCCATCTCAG | -1.15 |
| TTCCACCTCTTGAACTTGCCGC | -0.546 |
| AAGAGGTACATGGTCATCCAGG | -1.02 |
| TTGAACTTGCCGCACAGAGTGA | -0.846 |
| TTCGGAGAGCTGCATTGTGTTC | -1.86 |
| ATACACGTTGCTTCTAAACGGA | -0.0127 |
| ATGAGCATCAGGAGCAGTGTGA | -1.27 |
